Hits are enriched below; roughly 2.3% of the tested compounds scored in any of these assays.
M1 PAM parental = counter-screen for M1 PAMs: effect in parental CHO-K1 cells | ATP EC20, Fluo-8 calcium fluorescence; 0% at ATP EC20, 100% at ATP max | activation, % at 3 µM | 360,000 tested, 0.02% active;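 active = activation above the run cutoff, the mean activation of all test compounds plus 3 SD, cut at about 40% in these data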;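 note: peak over basal fluorescence ratio in a 140 s read after ATP addition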
M1 ag = activates human CHRM1 receptor; 360,000 tested, 0.33% active; activation, % at 3 µM; CHO-K1 hM1, Fluo-8 calcium fluorescence, agonist mode; 0% DMSO, 100% acetylcholine EC100; P11229;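 active = activation above the run's mean compound activation plus 3 SD, cut at about 16% in these data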;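 note: peak over basal fluorescence ratio within a 140 s kinetic read after compound addition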
Target sequence (P11229 whole entry, looked up): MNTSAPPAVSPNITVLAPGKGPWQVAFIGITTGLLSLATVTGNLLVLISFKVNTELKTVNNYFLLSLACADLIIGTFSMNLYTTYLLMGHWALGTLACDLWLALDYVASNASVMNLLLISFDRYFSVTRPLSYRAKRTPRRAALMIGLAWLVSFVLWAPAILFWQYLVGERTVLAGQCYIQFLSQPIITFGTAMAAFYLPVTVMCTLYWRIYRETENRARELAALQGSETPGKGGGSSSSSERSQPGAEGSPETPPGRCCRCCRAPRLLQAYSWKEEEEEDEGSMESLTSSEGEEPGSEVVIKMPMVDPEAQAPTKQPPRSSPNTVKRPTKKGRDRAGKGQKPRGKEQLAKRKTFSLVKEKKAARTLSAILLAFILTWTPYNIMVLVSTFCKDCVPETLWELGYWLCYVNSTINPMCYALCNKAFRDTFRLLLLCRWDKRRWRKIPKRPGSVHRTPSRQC
CHRM1 PAM = positive allosteric modulators of human M1 muscarinic receptor; 360,000 tested, 0.088% active; activation, % at 3 µM; P11229; CHO-K1 hM1, Fluo-8 calcium fluorescence, ACh EC20; 0% = ACh EC20, 100% = maximal ACh; AID 588819; in the data active = activation above about 19%, passing the limit was not always enough
CHRM1 antagonist = antagonists of human M1 muscarinic receptor | CHO-K1 hM1, Fluo-8 calcium fluorescence, ACh EC80 antagonist | inhibition, % at 3 µM | 360,000 tested, 1.3% active;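 active = percent inhibition above its own plate's cutoff, namely the mean of that plate's compound wells plus 3 SD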;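 note: peak over basal fluorescence ratio during 140 s after agonist addition; 0% = ACh EC80 plus DMSO and 100% = DMSO alone without agonist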
CHO-K1 Ca antag = M1 antagonist counterscreen hit in parental CHO-K1 cells; ATP-induced calcium, Fluo-8 fluorescence; 360,000 tested, 0.6% active; AID 602250; inhibition, % at 3 µM;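 active = inhibition above a per-plate cutoff, the plate's mean sample inhibition plus 3 SD, cut at about 24% in these data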;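 note: 0% = DMSO plus EC80 ATP and 100% = DMSO alone without ATP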
M1 ag parental = counter-screen for M1 agonists: effect in parental CHO-K1 cells; Fluo-8 calcium fluorescence; scaled to maximal ATP response, vehicle zero; activation, % at 3 µM; 360,000 tested, 0.48% active; AID 602248; in the data active = activation above about 15%;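 note: untransfected CHO-K1 host cells lacking M1 receptor as counterscreen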
Active calls of the source: *.

SMILES	M1 PAM parental	M1 ag	CHRM1 PAM	CHRM1 antagonist	CHO-K1 Ca antag	M1 ag parental
CCN1/C(=C/c2ccc3cccc(C)c3[n+]2CC)Sc2ccccc21	8	14	-7	51*	24	10
C/C=C(\C)C(=O)OC1[C@H](OC(C)=O)C2(CO)C(CC1(C)C)C1=CCC3C4(C)CCC(O[C@@H]5O[C@H](C(=O)O)[C@@H](O[C@@H]6O[C@H](CO)[C@@H](O)[C@H](O)[C@H]6O)[C@H](O)[C@H]5O[C@H]5O[C@H](CO)[C@@H](O)[C@H](O)[C@H]5O)[C@](C)(CO)C4CCC3(C)[C@]1(C)C[C@H]2O (stereo partly drawn)	-19	93*	-37	104*	102*	98*
COCCCNC(=O)N1c2ccccc2Sc2ccccc21	15	-7	19	-21	-6	1
CCOc1ccc(S(=O)(=O)N2CCCCC2)cc1NC(=O)CN1C(=O)NC(CC)(c2ccccc2)C1=O (stereo not drawn)	-5	-2	6	-11	9	4
Cc1ccc(C)c(N2CCN(C(=O)c3ccc(CS(=O)(=O)c4ccccc4C)o3)CC2)c1	-8	-1	-4	18	25*	3
C=C(c1ccc2nc(NC(=O)OC)[nH]c2c1)c1cccs1	14	-5	-1	-5	-6	0
C1=CN2CCC1C(c1ccccc1)C2 (stereo not drawn)	2	50*	-14	73*	7	0
Cc1nnc(NC(=O)C2c3ccccc3Oc3ccccc32)s1	2	-5	-11	15	4	1
CCOC(=O)c1[nH]c(CN2CCN(c3ccc(OC)cc3)CC2)c(C(=O)OCC)c1C	5	16*	-1	3	-17	10
Clc1ccccc1CN(Cc1ccccc1)c1ncnc2nc[nH]c12	16	-4	-6	-5	3	2
CC1(C2CC2)NC(=O)N(CC(=O)Nc2ccc(F)cc2F)C1=O (stereo not drawn)	-16	0	1	3	-3	0
CCN(CC)CCC(O)(c1ccccc1)C1CCCCC1 (stereo not drawn)	1	-10	-30	100*	-4	0
COc1ccc(Cn2c(-c3ccc(OC)cc3)n[nH]c2=S)cc1	17	-4	11	-18	-5	1
Cn1c(SCC(=O)N2CCN(S(=O)(=O)c3ccccc3)CC2)nc2ccccc21	-7	-5	-11	8	-12	4
CSc1ccccc1C(=O)N1CCc2ccc(NC(=O)c3ccccn3)cc2C1	-16	1	-2	-1	25*	6
C=CC[C@H](CC(=O)N(CCO)Cc1ccccc1)C(=O)NC[C@H](OC(=O)[C@@H](CC=C)Cc1ccc(F)cc1)c1ccccc1	-1	-8	-28	43*	4	6
Cc1cc(C(=O)NN=C2CCCCCCC2)c2ccccc2n1	-5	-4	8	-7	42*	0
O=S(=O)(c1ccc(N2CCCC2)nc1)N1CCCC1	4	-6	2	-1	-11	5
CC(C)c1nnc(NC(=O)c2cccc(NC(=O)C(F)(F)F)c2)s1	11	-2	6	-5	-9	2
CN(Cc1ccc(OC(F)F)cc1)C(=O)c1ccc(S(=O)(=O)N(C)c2ccccc2)cc1	-18	-3	-13	21	-5	5
COc1cc(C(=O)Nc2ccc(S(=O)(=O)N3CCCCC3)cc2)ccc1OCC(=O)N1CCOCC1	17	-2	3	-1	-16	0
O=c1cc(-c2ccccc2)nc2c(Cl)cc(Cl)cn12	19	-3	10	-23	-9	0
CN(C)c1ccc(C2CC(=O)NC3=C2C(=O)CC(C)(C)C3)cc1 (stereo not drawn)	-1	-11	-7	8	7	0
Cc1nn(C)c(C)c1NS(=O)(=O)c1ccccc1Cl	23	0	12	-7	-6	0
O=C(O)CCCN1C(=O)NC2NC(=O)NC21 (stereo not drawn)	-7	-3	-5	5	34*	0
SMILES	M1 PAM parental	M1 ag	CHRM1 PAM	CHRM1 antagonist	CHO-K1 Ca antag	M1 ag parental
COc1ccc(-c2cc(C(=O)N(C)Cc3ccccc3F)c3ccccc3n2)cc1OC	1	-2	-16	40*	8	5
O=C(CN1CCN(Cc2cccc3ccccc23)CC1)NCCc1ccccc1	2	-9	3	-8	-17	5
Cc1ccc(NC(=O)CSc2nnc(-c3cnccn3)n2Cc2ccco2)cc1	-7	-7	-1	1	2	0
Nc1ccc(CSc2ccc(Cl)cc2)c(Cl)c1	7	-4	6	-15	-14	0
FC(F)(F)c1cc(CCN2CCNC[C@@H]2c2ccccc2)cc(C(F)(F)F)c1	-11	-4	-3	9	-4	1
Cn1c2ccccc2c(=O)c2ccc(C#CC3(O)CCCCC3)cc21	-1	-5	-23	39*	-3	13
CCC(=O)c1ccc(OCC(=O)Nc2cccc(S(=O)(=O)N3CCCCCC3)c2)cc1	-15	1	-18	47*	36*	18*
CC1CCCC(C)N1CCCNC(=O)Cn1ncc2c3ccccc3n(C)c2c1=O (stereo not drawn)	-10	-5	1	-5	-4	0
O=C1CC(N2CCN(C/C=C/c3ccccc3)CC2)C(=O)N1CCc1ccccc1 (stereo not drawn)	0	-3	-25	9	-2	16*
O=C(Nc1cccc(OC(F)(F)F)c1)[C@@H]1O[C@H](CO)[C@H](O)[C@H](O)[C@H]1O	-1	-3	2	-5	14	0
CCOC(=O)C1=C(NC(=S)NC(=O)c2ccccc2)c2ccccc2CC1C(C)C (stereo not drawn)	10	-2	2	-20	-13	2
Cc1cccc(N2CC(C(=O)Nc3nnc(SCC(=O)N4CCOCC4)s3)CC2=O)c1 (stereo not drawn)	-10	-1	6	-6	4	0
CCOC(=O)C1CCCN(CC(=O)c2ccc(F)cc2)C1 (stereo not drawn)	-1	65*	-20	57*	1	6
O=c1[nH]c2ccsc2c(=O)n1CCO	-3	1	11	-5	6	0
FC(F)(F)c1cccc(CNC(=S)Nc2ccccc2)c1	-8	0	-2	-3	27*	3
CCOC(=O)N1CCC(NCCNC(=O)c2ccccc2)CC1	9	53*	-14	48*	0	1
CC(=O)Nc1cccc(-c2nc3ccc(NC(C)=O)cc3s2)c1	22	-5	8	5	-9	1
O=c1c2ccccc2nc(/C=C/c2cccc([N+](=O)[O-])c2)n1CCCO	-5	-5	-4	6	28*	1
COc1ccc(CN2CCCC(C(=O)c3cccc(C(F)(F)F)c3)C2)cc1O (stereo not drawn)	13	-15	-36	31	-6	0
CC1CCCC(NC(=O)CSc2ncccn2)C1C (stereo not drawn)	-23	0	10	-4	27*	-1

Screening results deposited in PubChem by The Scripps Research Institute Molecular Screening Center.
